Laboratory results from PubChem BioAssay AID2561 (National Center for Advancing Translational Sciences (NCATS), 2010).
Records with an inconclusive call do not appear. Unmarked numbers belong to inactive results. Activity calls are given as the source filed them. Calls come from the whole dose curve; as a rule, active = well fitted inhibition curve with a large enough effect; inconclusive = small, poorly fitted or top-dose-only effect, or effect the other way; inactive = flat fitted curve, though single readings scatter.

Biological target: Pyruvate kinase (Leishmania mexicana) (UniProt Q27686)
Assay: Confirmation Assay for Inhibitors of Leishmania Mexicana Pyruvate Kinase (LmPK): for Probe SAR;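 for activity change, negative = inhibition: plate controls were uninhibited enzyme for no effect and no enzyme wells for full effect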
Conditions: purified LmPK, ATP generation, Kinase-Glo luminescence; series mostly up to 57.5 µM; activity change, negative = inhibition: at the top concentration
Excerpt: NIH Chemical Genomics Center [NCGC] Malcolm Walkinshaw, Hugh Morgan, Linda Gilmore University of Edinburgh, UK MLPCN Grant: 1 R03 MH085697-01 NCGC Assay Overview: Pyruvate kinase (L. Mexicana) (LmPK) enzyme was supplied as a highly purified (>95% pure) sulphate-free preparation from University of Edinburgh, UK and assayed for its ability to generate ATP from ADP using phosphoenolpyruvate (PEP) as a substrate. ATP generation was detected in a coupled reaction by luciferase-mediated luminescence, an ATP-dependent process. Pyruvate kinase substrates, PEP and ADP, were present in the assay at Km and approximately 10-fold below Km respectively. The enzyme was assayed at an intermediate level of activity to screen for both inhibitors and activators.
NCGC Assay Protocol Summary: Three uL of enzyme mix (kept on ice) in assay buffer (50 mM Imidazole pH7.2, 50 mM KCl, 7 mM MgCl2, 0.01% Tween 20, 0.05% BSA) containing PEP (0.5 mM final concentration) and LmPK (0.1 nM final concentration) was dispensed into white solid bottom 1,536 well microtiter plates. 23 nL of compound were delivered by a pin tool and 1 uL of ADP mix in assay buffer (r.t; 0.1 mM final ADP concentration) was added. Plates were incubated at room temperature for 1 hour. Two uL of detection mix (Kinase-Glo, Promega; at 4 degree Celsius protected from light) was added and luminescence read by a ViewLux (Perkin Elmer) at 1 second exposure/plate. Data were normalized to the uninhibited and AC100 inhibition (no enzyme). To monitor activation, the first column contained a five-fold concentration of LmPK (0.5 nM).
Potency is the fitted concentration of half-maximal effect.

Chain of Pyruvate kinase (Leishmania mexicana) (Q27686 whole entry, looked up): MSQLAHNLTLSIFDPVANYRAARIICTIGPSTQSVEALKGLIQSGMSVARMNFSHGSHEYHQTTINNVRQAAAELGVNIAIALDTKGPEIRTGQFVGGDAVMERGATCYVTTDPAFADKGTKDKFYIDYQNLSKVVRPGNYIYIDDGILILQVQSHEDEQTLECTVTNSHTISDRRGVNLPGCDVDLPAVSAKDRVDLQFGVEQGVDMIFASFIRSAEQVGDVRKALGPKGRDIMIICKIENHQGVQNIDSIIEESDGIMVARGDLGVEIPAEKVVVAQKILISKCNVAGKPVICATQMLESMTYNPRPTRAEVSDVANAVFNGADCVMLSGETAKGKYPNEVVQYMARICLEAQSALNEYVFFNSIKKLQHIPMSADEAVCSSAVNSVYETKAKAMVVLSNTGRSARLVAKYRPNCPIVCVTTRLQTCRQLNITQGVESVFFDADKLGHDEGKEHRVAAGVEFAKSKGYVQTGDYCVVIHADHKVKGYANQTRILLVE

For `Cc1ccc(NS(=O)(=O)c2ccc(F)cc2)cc1C`, which “activity change, negative = inhibition” value is on record?
The value was -9.65%.

How did the “activity change, negative = inhibition” value turn out when `O=C1c2ccccc2C(=O)N1c1cccc2ncccc12` was run?
The value was 5.45%.

`Cc1ccc(NS(=O)(=O)c2cc3c(cc2C)NC(=O)CO3)cc1C` was tested. Which “activity change, negative = inhibition” value did it give?
The value was 15.9%.

How did the “activity change, negative = inhibition” value turn out when `CC(=O)Nc1ccccc1OC1=N[S+](=O)([O-])c2ccccc21` was run?
The value was -3%.

`O=S1(=O)N=C(Oc2cccc(-c3ccccc3)c2)c2ccccc21` was tested. Which Potency did it give?
Its Potency is 3.26 µM (active).

With `O=C1CCc2cc(S(=O)(=O)Nc3ccc4ccccc4c3)ccc2N1` as the molecule, how does the “activity change, negative = inhibition” value read?
Its value is 19.4%.

Which “activity change, negative = inhibition” value does the source give for `O=C1c2ccc3ccccc3c2C(=O)C1c1cc(=O)c2ccccc2[nH]1` (stereo not given) here?
Its value is -2.16%.

`O=S1(=O)N=C(Sc2cccc3cccnc23)c2ccccc21` was tested. Which Potency did it give?
Its Potency is 2.91 µM (active).

With `CCCCN1C(=O)c2ccccc2C1=O` as the molecule, how does the “activity change, negative = inhibition” value read?
Its value is -2.93%.

`O=C1c2ccccc2C(=O)N1c1noc2ccccc12` was tested. Which “activity change, negative = inhibition” value did it give?
The value was 4.19%.

How did the Potency turn out when `COC(=O)c1ccc2c(c1)S(=O)(=O)N=C2Sc1cc(C)ccc1C` was run?
The Potency was 8.19 µM (active).

With `Cc1cc(C)c2c(=O)cc(C3C(=O)c4ccccc4C3=O)[nH]c2c1` as the molecule, how does the “activity change, negative = inhibition” value read?
Its value is -17.6%.

For `Cc1cc(C)c2nc(C3C(=O)c4ccccc4C3=O)ccc2c1`, which “activity change, negative = inhibition” value is on record?
Its value is -5.25%.

Which “activity change, negative = inhibition” value does the source give for `O=C1CCc2cc(S(=O)(=O)NCc3ccccc3)ccc2N1` here?
The value was 12.8%.

`COc1ccc(-c2nc3cccc(C)n3c2Nc2ccc(C)cc2)cc1` was tested. Which “activity change, negative = inhibition” value did it give?
Its value is 1.54%.

`O=C1NS(=O)(=O)c2cc3c(cc21)C(=O)NS3(=O)=O` was tested. Which “activity change, negative = inhibition” value did it give?
The value was 2.34%.

`O=C1c2ccccc2C(=O)N1Cc1cccnc1` was tested. Which “activity change, negative = inhibition” value did it give?
Its value is -2.71%.

With `CN(C)c1cccc(S(=O)(=O)N2CCN(S(=O)(=O)c3ccc4c(c3)OCCO4)CC2)c1` as the molecule, how does the “activity change, negative = inhibition” value read?
Its value is -6.38%.

`CC(=O)Nc1cccc(S(=O)(=O)Nc2ccc(C)c(C)c2)c1` was tested. Which “activity change, negative = inhibition” value did it give?
Its value is 1.41%.

For `Cc1ccc2nc(-c3ccc(C)o3)c(Nc3ccc(F)cc3)n2c1`, which “activity change, negative = inhibition” value is on record?
Its value is -21.2%.

Which “activity change, negative = inhibition” value does the source give for `Cc1ccc(Nc2c(-c3ccc(C)o3)nc3cccc(C)n23)cc1` here?
The value was 10.8%.

For `Cc1ccc(NS(=O)(=O)c2ccc(Cl)cc2)cc1C`, which “activity change, negative = inhibition” value is on record?
The value was 7.67%.

How did the “activity change, negative = inhibition” value turn out when `Cc1ccc(NS(=O)(=O)c2cc3c(cc2-c2ccccc2)NC(=O)CO3)cc1C` was run?
Its value is 1.9%.

`N#Cc1cccnc1SC1=NS(=O)(=O)c2ccccc21` was tested. Which Potency did it give?
Its Potency is 16.3 µM (active).

With `Cc1ccccc1Nc1c(-c2ccccc2)nc2cccc(C)n12` as the molecule, how does the “activity change, negative = inhibition” value read?
The value was 8.08%.

For `CCOc1ccc2[nH]c(C3C(=O)c4ccccc4C3=O)cc(=O)c2c1`, which “activity change, negative = inhibition” value is on record?
The value was -13.9%.

With `O=C1c2ccccc2C(=O)N1c1cccc(O)c1` as the molecule, how does the “activity change, negative = inhibition” value read?
The value was -8.63%.

How did the “activity change, negative = inhibition” value turn out when `O=C1NS(=O)(=O)c2cc(Br)ccc21` was run?
Its value is 1.61%.

How did the “activity change, negative = inhibition” value turn out when `Cc1ccc(C)c(O)c1` was run?
The value was -3.02%.

With `O=C1c2ccccc2C(=O)N1Cc1ccccc1` as the molecule, how does the “activity change, negative = inhibition” value read?
Its value is 7.51%.

For `N#Cc1cccc(OC2=NS(=O)(=O)c3ccccc32)c1`, which Potency is on record?
The Potency was 4.61 µM (active).

For `CNc1cccc(S(=O)(=O)N2CCN(S(=O)(=O)c3ccc4c(c3)OCCO4)CC2)c1`, which “activity change, negative = inhibition” value is on record?
Its value is -4.57%.

With `CC(C)c1ccccc1SC1=NS(=O)(=O)c2ccccc21` as the molecule, how does the Potency read?
The Potency was 1.83 µM (active).

Which “activity change, negative = inhibition” value does the source give for `CC(=O)N1CCc2cc(S(=O)(=O)Nc3ccc(C)c(C)c3)ccc21` here?
The value was -1.54%.

`Cc1cc(=O)oc2cc(SC3=NS(=O)(=O)c4ccccc43)ccc12` was tested. Which Potency did it give?
Its Potency is 1.83 µM (active).

`Cc1ccc(NS(=O)(=O)c2cccc(C(=O)O)c2)cc1C` was tested. Which “activity change, negative = inhibition” value did it give?
The value was 7.24%.

Which Potency does the source give for `O=S(=O)(c1ccc2c(c1)OCCO2)N1CCN(S(=O)(=O)c2c(F)cccc2F)CC1` here?
Its Potency is “inactive”.

Which “activity change, negative = inhibition” value does the source give for `Cc1ccc(NS(=O)(=O)c2ccc3c(c2)oc(=O)n3C)cc1C` here?
The value was 8.92%.

How did the “activity change, negative = inhibition” value turn out when `Cc1ccc(NS(=O)(=O)c2cc3c(cc2F)NC(=O)CC3)cc1C` was run?
The value was -3.34%.

`O=C1CCc2cc(S(=O)(=O)Nc3ccc4c(c3)OCCO4)ccc2N1` was tested. Which “activity change, negative = inhibition” value did it give?
The value was 14.1%.
